Inconclusive results are not listed. A number with no mark means an inactive call. Calls of active or inactive are those of the source. Calls follow the shape of the dose curve; as a rule, active = well fitted inhibition curve with a large enough effect; inconclusive = small, poorly fitted or top-dose-only effect; inactive = flat fitted curve, though single readings scatter.

One test deals with CRL-7250. The test can be described thus: Cytotoxic Profiling of Annotated Libraries Using Quantitative High-Throughput Screening (AID 1296008). Also: potency is read from the fitted curve at half-maximal effect. As to max response: % is scaled to controls: 0 for no effect and ±100 for the full control effect. The conditions noted are these: Five cell lines viability, CellTiter-Glo ATP luminescence, 48-72 h; max response: active compounds read low. Put shortly:
(§1)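 Compounds were pin-transferred onto cells and incubated 48 or 72 hr at 37 degree Celsius, 95% humidity. CellTiter-Glo was added, plates sat 10 min at room temperature, then ATP-coupled luminescence was imaged as the viability read-out.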
For orientation: In ATP-based viability assays light output follows the ATP content of the culture.

For the next test, the system named is HEK293. Described as above. The conditions noted are these: Five cell lines viability, CellTiter-Glo ATP luminescence, 48-72 h; max response: active compounds read low. Put shortly: as §1
The subject of test [1] is HaCat. Described as above. The conditions noted are these: Five cell lines viability, CellTiter-Glo ATP luminescence, 48-72 h; max response: active compounds read low. Summed up: as §1
In the next test the test system is KB-3-1. The test is described as above. As to conditions: Five cell lines viability, CellTiter-Glo ATP luminescence, 48-72 h; max response: active compounds read low. Put shortly:
as §1

Test [2] relates to NIH3T3. The description is as above. As to conditions: Five cell lines viability, CellTiter-Glo ATP luminescence, 48-72 h; max response: active compounds read low. Summed up:
as §1

The subject of test [3] is HACAT. The test can be described thus: qHTS assay to identify novel small-molecules to repurpose for Merkel cell carcinoma treatment (AID 1296009). Also: potency is read from the fitted curve at half-maximal effect. As to activity change, negative = cytotoxicity: % is scaled to controls: 0 for no effect and ±100 for the full control effect. As to conditions: MCC and control cell lines, CellTiter-Glo viability, 72 h; at 44.8 µM (top of the series) unless noted. Summed up: (§2)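 Viability readout: ATP luminescence (CellTiter-Glo) after 72 hr drug exposure at 37 degree celsius. Dose-response format was 8 points for NPC and 11 points for MIPE; data normalized to in-plate controls.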
A general note: In qHTS, concentration-response curves come from the screen itself.

The next test relates to MCC-13. The description is as above. The conditions noted are these: MCC and control cell lines, CellTiter-Glo viability, 72 h; series mostly up to 46 µM. Put shortly:
as §2

The test system of another test is MCC-26. Described as above. The conditions noted are these: MCC and control cell lines, CellTiter-Glo viability, 72 h; series mostly up to 46 µM. Summed up: as §2
In another test the test system is MKL-1. Described as above. As to conditions: MCC and control cell lines, CellTiter-Glo viability, 72 h; series mostly up to 46 µM. Summed up:
as §2

The next test has as its system MKL-2. The test is described as above. The conditions noted are these: MCC and control cell lines, CellTiter-Glo viability, 72 h; series mostly up to 46 µM. Put shortly:
as §2

A further test deals with UISO. Described as above. As to conditions: MCC and control cell lines, CellTiter-Glo viability, 72 h; series mostly up to 46 µM. Put shortly: as §2
The next test deals with WaGa. The description is as above. As to conditions: MCC and control cell lines, CellTiter-Glo viability, 72 h; series mostly up to 46 µM. Summed up: as §2
The next test deals with HEK293T. The description is as above. The conditions noted are these: MCC and control cell lines, CellTiter-Glo viability, 72 h; series mostly up to 44.8 µM. Put shortly:
as §2

Test [4] relates to NIH3T3. Described as above. The conditions noted are these: MCC and control cell lines, CellTiter-Glo viability, 72 h; at 44.8 µM (top of the series) unless noted. Put shortly: as §2
A further test deals with TAB165. The test is described as follows: qHTS profiling for inhibitors of Plasmodium falciparum proliferation (AID 504749).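 Also: 0% = DMSO vehicle and full inhibition = artemisinin control.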 As to conditions: P. falciparum in erythrocytes, SYBR Green DNA, 72 h; series mostly up to 28.7 µM. Put shortly:
(§3)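 Quantitative HTS: compounds pinned into medium, infected erythrocytes added (0.3% parasitemia, 2.5% hematocrit), 72 h culture at 37 C under 5% CO2. Saponin/Triton lysis with SYBR Green I, overnight RT, then fluorescence read.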

In another test the test system is W2. Described as above. As to conditions: P. falciparum in erythrocytes, SYBR Green DNA, 72 h; series mostly up to 28.7 µM. Summed up: as §3
Also: nearly all actives have a fitted effect of over 60% in size.

On to `CCCCCCCCCCCCCCCC(=O)OC[C@@H](NC(=O)C(Cl)Cl)[C@H](O)c1ccc([N+](=O)[O-])cc1`, for which the max response with CRL-7250 is -9.61%; in the test with HEK293, 2.69%; with NIH3T3 [2] it was 0.666%. The molecule was classed as inactive in the test on HaCat [1], in the test with KB-3-1 and with HACAT [3]. In addition, the Potency result with MCC-13, in the test with MCC-26, with MKL-1, in the test with MKL-2, with UISO and with WaGa was “inactive” throughout.
As to `NC[C@H]1O[C@H](O[C@H]2[C@@H](O)[C@@H](O[C@H]3O[C@H](CO)[C@@H](O)[C@H](N)[C@@H]3O)[C@H](N)C[C@@H]2N)[C@H](N)C[C@H]1O`, the max response in the test with CRL-7250 is -1.47%; in the test with HEK293 it was 0.89%; in the test with KB-3-1, 1.19%; in the test on NIH3T3 [2], -1.89%. For the same molecule, the molecule was classed as inactive in the test on HaCat [1] and with HACAT [3]. Moreover, the Potency result with MCC-13, with MCC-26, in the test with MKL-1, in the test with MKL-2, with UISO and in the test with WaGa was “inactive” in each case.
`C=C1C[C@@]2(O)O[C@@]3(C[C@H]2C(C)C)[C@H](C)CC[C@H]13`: the figures for the max response in the test on CRL-7250, in the test with HEK293 and in the test with NIH3T3 [2] were -11.2%, 0.867% and 2.78%, respectively. For the same molecule, the result in the test with HaCat [1], in the test on KB-3-1 and with HACAT [3] was inactive. Further, the Potency entry with MCC-13, with MCC-26, with MKL-1, with MKL-2, in the test with UISO and in the test on WaGa was “inactive” throughout.
As for `O=C(CN1C(=O)C2(CCCC2)NC[C@H]1c1cc(F)cc(F)c1)Nc1ccc2c(c1)C[C@@]1(C2)C(=O)Nc2ncccc21`, the molecule was called inactive in the test with CRL-7250 and with HEK293. In addition, the max response with HaCat [1] is 3.79%; in the test with KB-3-1 it was 2.38%; in the test on NIH3T3 [2] it was -4.62%. Further, the Potency entry in the test on HEK293T, with MCC-13, in the test on MCC-26, with MKL-1, with MKL-2 and in the test on UISO was “inactive” in each case. The Potency result in the test on WaGa was “inactive”.
For the molecule `COc1cc(C)c(C=CC(C)=CC=CC(C)=CC(=O)O)c(C)c1C`, the figures for the max response in the test with CRL-7250, with HEK293 and in the test on NIH3T3 [2] were -4.27%, -16.6% and -4.41%, respectively. Also, the result in the test with HaCat [1], with KB-3-1 and with HACAT [3] was inactive. Further, the Potency entry in the test with MCC-13, with MCC-26, with MKL-1, in the test with UISO and in the test on WaGa was “inactive” each time.
As for `C[C@@H](NCc1cc2ccccc2[nH]1)c1cccc2ccccc12`, the max response in the test on CRL-7250 was 3.32%; with HEK293 it was -2.05%; in the test with KB-3-1, 3.8%; in the test with NIH3T3 [2], 2.38%. The result in the test on HaCat [1] and with HACAT [3] was inactive. The Potency entry in the test on MCC-13, with MKL-1, with MKL-2, in the test on UISO and in the test with WaGa was “inactive” throughout.
As for `CCCCCCCCCCCCc1ccc(S(=O)(=O)Nc2nncs2)cc1`, the result with CRL-7250, in the test on HEK293, in the test with KB-3-1, with NIH3T3 [2] and in the test on NIH3T3 [4] was inactive. Moreover, the max response in the test on HaCat [1] was -11%. The Potency result with HEK293T, with MCC-13, in the test on MCC-26, in the test with MKL-1, with MKL-2 and in the test on UISO was “inactive” throughout. Besides, in the test with WaGa, the Potency result was “inactive”.
Regarding `O=C(O)CCCCC(CCSCc1ccccc1)SCc1ccccc1` (stereo not given), the results for the max response in the test with CRL-7250, in the test with HEK293 and with NIH3T3 [2] were 0.756%, -0.529% and 2.24%, respectively. For the same molecule, the molecule was called inactive in the test with HaCat [1], in the test with KB-3-1 and with HACAT [3]. Also, the Potency entry in the test on MCC-13, in the test with MKL-1 and in the test with UISO was “inactive” each time. Also, the Potency in the test on WaGa is 13200 nM (active).
Turning to `COc1ccc([C@@H]2CNC(=O)C2)cc1OC1CCCC1`, the Potency entry with TAB165, with W2, with MCC-13, in the test with MCC-26 and in the test with MKL-1 was “inactive” in each case. Further, the molecule was classed as inactive with CRL-7250, in the test on HaCat [1], in the test on KB-3-1, in the test with NIH3T3 [2], with HACAT [3] and with NIH3T3 [4]. The max response with HEK293 was 2.8%.
Consider `CC(C)(C)[C@H](NC(=O)c1ccc(N)c(Cl)c1)C(=O)N1CCC[C@@H]1C(=O)N[C@H](C#N)CC(=O)O`, for which the molecule was called inactive in the test with CRL-7250, in the test on HaCat [1] and in the test on NIH3T3 [2]. The max response in the test on HEK293 is -9.49%; in the test on KB-3-1 it was 5.36%. Also, the outcome with HACAT [3] and in the test on NIH3T3 [4] was “inactive [at 4.96 µM]” throughout. Also, the activity change, negative = cytotoxicity with MCC-13 is 7.54% [at 4.84 µM]; with MCC-26, -4.4% [at 4.84 µM]; in the test with MKL-1, 0.918% [at 4.84 µM]; in the test on UISO, 4.89% [at 4.84 µM]; in the test on WaGa it was -0.0966% [at 4.84 µM].
Take `C[C@H](NCc1ccc2c(c1)nc(NC(=O)c1ccc(-c3cn[nH]c3)s1)n2CCc1ccccc1)C(C)(C)C`: the Potency with CRL-7250 is 1870 nM (active); in the test with HEK293, 935 nM (active); with HaCat [1], 2960 nM (active); with KB-3-1, 1050 nM (active); in the test on NIH3T3 [2], 2640 nM (active); in the test on MCC-13, 10500 nM (active). Moreover, the Potency with MCC-26 was 10500 nM (active); in the test on MKL-1, 2350 nM (active); with MKL-2, 5900 nM (active); in the test with UISO, 6620 nM (active); in the test on WaGa it was 4690 nM (active).
With `COc1ccc(C(C)=O)c(O)c1`, the max response is -6.37% in the test on CRL-7250; 0.614% in the test on HEK293; -4.96% in the test with HaCat [1]; 4.34% in the test on KB-3-1; 2.86% in the test with NIH3T3 [2]. For the same molecule, the Potency entry in the test on MCC-13, in the test on MCC-26, in the test with MKL-1, with MKL-2, in the test with UISO and in the test on WaGa was “inactive” in each case.
`C[C@@H](Oc1ccc2[nH]nc(C=Cc3cnn(CCO)c3)c2c1)c1c(Cl)cncc1Cl`: the Potency in the test on CRL-7250 is 11800 nM (active); in the test on HEK293, 13200 nM (active); in the test with HaCat [1] it was 3320 nM (active); in the test on KB-3-1, 418 nM (active); in the test with NIH3T3 [2], 3720 nM (active); in the test with MCC-13, 26400 nM (active). For the same molecule, the Potency in the test on MCC-26 is 16600 nM (active); with MKL-1 it was 7430 nM (active); with UISO, 20900 nM (active). In the test on MKL-2, the Potency result is “inactive”.
`O=C(O)C=Cc1ccc(Cn2ccnc2)cc1`: the max response was 3.43% in the test on CRL-7250, -2.77% with HEK293, -0.523% with HaCat [1] and -0.597% in the test on NIH3T3 [2]. In the test on KB-3-1, the molecule was classed as inactive. In addition, the Potency entry in the test on MCC-13, in the test with MCC-26, in the test on MKL-1, with MKL-2, in the test with UISO and in the test on WaGa was “inactive” in each case.
As to `COc1cccc2c1C(=O)c1c(O)c3c(c(O)c1C2=O)C[C@@](O)(C(C)=O)C[C@H]3O[C@H]1C[C@H](N)[C@H](O)[C@H](C)O1`, the Potency with CRL-7250 is 132 nM (active); in the test with HEK293, 66.2 nM (active); in the test on HaCat [1], 418 nM (active); in the test with KB-3-1, 235 nM (active); in the test with NIH3T3 [2], 209 nM (active); with MCC-13, 590 nM (active). Moreover, the Potency in the test on MCC-26 was 372 nM (active); in the test with MKL-1, 33.2 nM (active); with MKL-2, 23.5 nM (active); with UISO it was 46.9 nM (active).
